Drawing on PubChem BioAssay (EPA / NIEHS), this text covers outcome and AC50 for three compounds.

Calls of active or inactive are those of the source. The calls were made as follows: active = hit-call score of the fitted dose curve at least 0.9, where 1 is the maximum; inactive = score below 0.9.

Conditions in all cases: mRNA level, 48 h; actives raise or lower the signal
Read-out in assay [1]: matrix metalloproteinase-10 (MMP10), MMP10 (gene 4319)
Kind of assay: LTEA_HepaRG_MMP10: Life Technologies and Expression Analysis (LTEA) Assay for matrix metalloproteinase-10 (MMP10) using HepaRG (AID 2283517). A digest of the protocol: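 In differentiated HepaRG cultures kept in 0.5% DMSO, test chemicals act for 48 h over an eight-point range with a top dose of 100 uM. Expression is then quantified by TaqMan RT-PCR against ACTB, GAPDH and POLR2A.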

Read-out in a further assay: MYC, MYC (gene 4609)
As to the kind of experiment: LTEA_HepaRG_MYC: Life Technologies and Expression Analysis (LTEA) Assay for MYC using HepaRG (AID 2283518). In outline:
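Expression changes were scored by TaqMan qRT-PCR with ACTB, GAPDH and POLR2A normalization. Cultures in serum-free induction medium received duplicate 8-point concentration series, highest 100 uM, for 48 h; DMSO (0.5%) served as baseline.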

Read-out in assay [2]: matrix metalloproteinase-3 (MMP3), MMP3 (gene 4314)
As to the kind of experiment: LTEA_HepaRG_MMP3: Life Technologies and Expression Analysis (LTEA) Assay for matrix metalloproteinase-3 (MMP3) using HepaRG (AID 2283519). In outline:
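Human liver HepaRG cultures received chemicals (top concentration 100 uM, 0.5% DMSO) for 48 h in duplicate. MMP3 mRNA induction or loss was then assessed via TaqMan qRT-PCR with housekeeping-gene normalisation.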

Read-out in assay [3]: Paternally Expressed 10 (PEG10), PEG10 (gene 23089)
Kind of assay: LTEA_HepaRG_PEG10: Life Technologies and Expression Analysis (LTEA) Assay for Paternally Expressed 10 (PEG10) using HepaRG (AID 2283520). In outline:
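qRT-PCR read-out: PEG10 mRNA normalised to three housekeeping genes, fitted bidirectionally against 0.5% DMSO vehicle. HepaRG cells received test chemicals for 48 h in serum-free induction medium, 8 points, top 100 uM, half-log steps.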

Read-out in assay [4]: Nuclear factor NF-kappa-B p105 subunit (Homo sapiens) (UniProt P19838)
Kind of assay: LTEA_HepaRG_NFKB1: Life Technologies and Expression Analysis (LTEA) Assay for Nuclear Factor Kappa B Subunit 1 (NFKB1) using HepaRG (AID 2283521).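 Also: differentiated human HepaRG liver cells in serum-free induction medium; TaqMan qRT-PCR transcript normalised to ACTB GAPDH and POLR2A housekeeping genes.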 A digest of the protocol:
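HepaRG, 48 h exposure; 8-pt half-log series from 100 uM in 0.5% DMSO; duplicates. Readout: NFKB1 mRNA by qRT-PCR (Fluidigm arrays), housekeeping-normalized. Gain/loss fit vs DMSO baseline.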

Read-out in assay [5]: Protein phosphatase 2A (PPP2R4), PTPA (gene 5524)
Kind of assay: LTEA_HepaRG_PPP2R4: Life Technologies and Expression Analysis (LTEA) Assay for Protein phosphatase 2A (PPP2R4) using HepaRG (AID 2283522). A digest of the protocol:
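HepaRG, 48 h exposure, 8-pt half-log series from 100 uM, 0.5% DMSO vehicle, duplicates. Readout: PPP2R4 mRNA, Fluidigm qRT-PCR, housekeeping-normalized. Bidirectional curve fit vs DMSO baseline.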

Read-out in assay [6]: Phosphatase and tensin (PTEN), PTEN (gene 5728)
As to the kind of experiment: LTEA_HepaRG_PTEN: Life Technologies and Expression Analysis (LTEA) Assay for Phosphatase and tensin (PTEN) using HepaRG (AID 2283523). In outline:
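Expression of PTEN is quantified in the human liver line HepaRG following two days of dosing (top concentration 100 uM, half-log dilutions, 0.5% DMSO). Values derive from bidirectional curve fitting relative to DMSO controls.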

Read-out in assay [7]: solute carrier (SLC22A1), SLC22A1 (gene 6580)
Kind of assay: LTEA_HepaRG_SLC22A1: Life Technologies and Expression Analysis (LTEA) Assay for solute carrier (SLC22A1) using HepaRG (AID 2283524). A digest of the protocol:
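Transcript induction or suppression of SLC22A1 in human HepaRG cultures is scored after 48 h chemical treatment, with DMSO (0.5%) as baseline for bidirectional fitting. Concentrations span eight half-log points topping at 100 uM.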

Read-out in assay [8]: Pyruvate Dehydrogenase Kinase 4 (PDK4), PDK4 (gene 5166)
Kind of assay: LTEA_HepaRG_PDK4: Life Technologies and Expression Analysis (LTEA) Assay for Pyruvate Dehydrogenase Kinase 4 (PDK4) using HepaRG (AID 2283525). In outline: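 Eight-point, half-log concentration series (max 100 uM, 0.5% DMSO) applied to differentiated HepaRG cells for 48 h in duplicate. Endpoint: PDK4 mRNA induction or repression by qRT-PCR against DMSO baseline.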

Read-out in assay [9]: NAD(P)H dehydrogenase [quinone] 1 (NQO1), NQO1 (gene 1728)
As to the kind of experiment: LTEA_HepaRG_NQO1: Life Technologies and Expression Analysis (LTEA) Assay for NAD(P)H dehydrogenase [quinone] 1 (NQO1) using HepaRG (AID 2283526). In outline:
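qRT-PCR read-out (Fluidigm TaqMan), normalized to three housekeeping genes, after 48 h chemical exposure of HepaRG cells. Concentrations: eight points, top 100 uM, half-log steps, 0.5% DMSO vehicle. Gain or loss of signal fitted relative to DMSO.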

Read-out in assay [10]: Nuclear factor erythroid 2-related factor 2 (Homo sapiens) (UniProt Q16236)
As to the kind of experiment: LTEA_HepaRG_NFE2L2: Life Technologies and Expression Analysis (LTEA) Assay for Nuclear factor erythroid 2-related factor 2 (NFE2L2) Transcription Factor using HepaRG (AID 2283527).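 Also: TaqMan qRT-PCR transcript level normalised to ACTB GAPDH and POLR2A housekeeping genes.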 In outline: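 Human liver HepaRG line treated in duplicate for 48 h with an eight-point series topping at 100 uM. Gene expression of NFE2L2 by qRT-PCR, bidirectionally fitted against the vehicle control.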

Read-out in assay [11]: succinate dehydrogenase complex iron sulfur subunit B (SDHB), SDHB (gene 6390)
Kind of assay: LTEA_HepaRG_SDHB: Life Technologies and Expression Analysis (LTEA) Assay for succinate dehydrogenase complex iron sulfur subunit B (SDHB) using HepaRG (AID 2283528). A digest of the protocol:
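Readout is SDHB transcript level by qRT-PCR, normalised to three housekeeping genes and fitted bidirectionally against 0.5% DMSO vehicle. Human HepaRG cells were treated for 48 h at up to 100 uM.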

Read-out in assay [12]: Signal transducer and activator of transcription 3 (Homo sapiens) (UniProt P40763)
Kind of assay: LTEA_HepaRG_STAT3: Life Technologies and Expression Analysis (LTEA) Assay for Signal transducer and activator of transcription (STAT3) using HepaRG (AID 2283529). A digest of the protocol:
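In this transcriptional endpoint, HepaRG cultures receive test chemicals at up to 100 uM for 48 h, tested in duplicate. STAT3 mRNA is normalized to ACTB, GAPDH and POLR2A.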

Read-out in assay [13]: solute carrier (SLCO1B1), SLCO1B1 (gene 10599)
As to the kind of experiment: LTEA_HepaRG_SLCO1B1: Life Technologies and Expression Analysis (LTEA) Assay for solute carrier (SLCO1B1) using HepaRG (AID 2283530). A digest of the protocol:
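Human HepaRG cultures treated for 48 h with an eight-concentration half-log series topping at 100 uM; SLCO1B1 measured by qRT-PCR and fitted bidirectionally relative to DMSO.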

Read-out in assay [14]: sulfotransferase 2A1 (SULT2A1), SULT2A1 (gene 6822)
As to the kind of experiment: LTEA_HepaRG_SULT2A1: Life Technologies and Expression Analysis (LTEA) Assay for sulfotransferase 2A1 (SULT2A1) using HepaRG (AID 2283531). A digest of the protocol:
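Gene-expression endpoint in a human liver cell line: SULT2A1 mRNA change after 48 h chemical treatment, curves fitted in both directions relative to 0.5% DMSO vehicle. Concentrations spanned eight half-log steps from 100 uM.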

Read-out in assay [15]: Transforming Growth Factor (TGFA), TGFA (gene 7039)
As to the kind of experiment: LTEA_HepaRG_TGFA: Life Technologies and Expression Analysis (LTEA) Assay for Transforming Growth Factor (TGFA) using HepaRG (AID 2283532). A digest of the protocol:
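Gene expression of TGFA was quantified by qRT-PCR after human HepaRG cells were treated for 48 h with test chemicals (eight concentrations, highest 100 uM, 0.5% DMSO). Activity in either direction was fitted relative to DMSO.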

Read-out in assay [16]: Transforming Growth Factor (TGFB1), TGFB1 (gene 7040)
Kind of assay: LTEA_HepaRG_TGFB1: Life Technologies and Expression Analysis (LTEA) Assay for Transforming Growth Factor (TGFB1) Transporter using HepaRG (AID 2283533). In outline: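 Eight-point concentration-response (max 100 uM, half-log) in HepaRG under serum-free induction conditions, 48 h. TGFB1 mRNA by qRT-PCR, housekeeping-normalized.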

Read-out in the next assay: TIMP1, TIMP1 (gene 7076)
As to the kind of experiment: LTEA_HepaRG_TIMP1: Life Technologies and Expression Analysis (LTEA) Assay for TIMP1 using HepaRG (AID 2283534).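 Also: TaqMan qRT-PCR signal normalized to ACTB GAPDH and POLR2A housekeeping genes.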 In outline: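 TIMP1 induction or repression in HepaRG cells after 48 h chemical exposure (eight concentrations, highest 100 uM), assessed by normalized qRT-PCR with bidirectional fitting to DMSO controls.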

Read-out in assay [17]: Tumor necrosis factor receptor 1 (TNFRSF1A), TNFRSF1A (gene 7132)
Kind of assay: LTEA_HepaRG_TNFRSF1A: Life Technologies and Expression Analysis (LTEA) Assay for Tumor necrosis factor receptor 1 (TNFRSF1A) using HepaRG (AID 2283535). In outline:
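Assay uses 48 h chemical treatment of differentiated HepaRG monolayers, tested in duplicate at eight concentrations from 100 uM downward in 0.5% DMSO. mRNA is normalized to ACTB, GAPDH and POLR2A, with induction or suppression fitted relative to vehicle.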

Read-out in assay [18]: Thyroid Hormone Responsive (THRSP), THRSP (gene 7069)
Kind of assay: LTEA_HepaRG_THRSP: Life Technologies and Expression Analysis (LTEA) Assay for Thyroid Hormone Responsive (THRSP) using HepaRG (AID 2283536). A digest of the protocol:
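Cell model: human HepaRG, approx. 100,000 cells/well, 0.5% DMSO vehicle. Exposure lasts 48 h; phenobarbital 1 mM serves as induction positive control. Gene expression is measured by qRT-PCR against three endogenous control genes.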

Sequence of Nuclear factor NF-kappa-B p105 subunit (Homo sapiens) (P19838 whole entry, looked up): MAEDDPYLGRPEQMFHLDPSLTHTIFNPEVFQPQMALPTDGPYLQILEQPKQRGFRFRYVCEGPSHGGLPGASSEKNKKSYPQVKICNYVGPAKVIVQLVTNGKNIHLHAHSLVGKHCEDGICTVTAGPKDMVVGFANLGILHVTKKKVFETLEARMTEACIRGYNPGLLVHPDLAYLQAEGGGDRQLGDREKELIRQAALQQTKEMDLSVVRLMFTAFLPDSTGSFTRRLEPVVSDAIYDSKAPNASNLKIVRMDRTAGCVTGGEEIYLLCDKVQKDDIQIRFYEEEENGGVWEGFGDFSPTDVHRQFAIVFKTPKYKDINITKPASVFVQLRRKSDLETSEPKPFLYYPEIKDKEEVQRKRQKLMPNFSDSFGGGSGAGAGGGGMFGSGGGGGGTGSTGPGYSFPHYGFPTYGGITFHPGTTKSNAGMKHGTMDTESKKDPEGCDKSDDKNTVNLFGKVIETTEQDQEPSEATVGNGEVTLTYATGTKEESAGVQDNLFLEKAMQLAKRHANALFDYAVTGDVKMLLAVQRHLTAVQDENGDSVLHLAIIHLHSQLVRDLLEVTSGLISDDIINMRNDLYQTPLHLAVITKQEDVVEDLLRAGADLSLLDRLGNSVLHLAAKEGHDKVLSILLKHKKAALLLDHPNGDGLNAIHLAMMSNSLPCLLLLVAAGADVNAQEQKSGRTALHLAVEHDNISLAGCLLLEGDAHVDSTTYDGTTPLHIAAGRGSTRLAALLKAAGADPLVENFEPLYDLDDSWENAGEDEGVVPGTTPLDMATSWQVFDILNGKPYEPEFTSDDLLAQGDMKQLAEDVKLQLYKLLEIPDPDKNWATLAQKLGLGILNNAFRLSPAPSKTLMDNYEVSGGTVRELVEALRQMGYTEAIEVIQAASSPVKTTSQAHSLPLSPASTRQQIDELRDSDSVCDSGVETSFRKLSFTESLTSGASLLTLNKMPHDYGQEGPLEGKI
Sequence of Nuclear factor erythroid 2-related factor 2 (Homo sapiens) (Q16236 whole entry, looked up): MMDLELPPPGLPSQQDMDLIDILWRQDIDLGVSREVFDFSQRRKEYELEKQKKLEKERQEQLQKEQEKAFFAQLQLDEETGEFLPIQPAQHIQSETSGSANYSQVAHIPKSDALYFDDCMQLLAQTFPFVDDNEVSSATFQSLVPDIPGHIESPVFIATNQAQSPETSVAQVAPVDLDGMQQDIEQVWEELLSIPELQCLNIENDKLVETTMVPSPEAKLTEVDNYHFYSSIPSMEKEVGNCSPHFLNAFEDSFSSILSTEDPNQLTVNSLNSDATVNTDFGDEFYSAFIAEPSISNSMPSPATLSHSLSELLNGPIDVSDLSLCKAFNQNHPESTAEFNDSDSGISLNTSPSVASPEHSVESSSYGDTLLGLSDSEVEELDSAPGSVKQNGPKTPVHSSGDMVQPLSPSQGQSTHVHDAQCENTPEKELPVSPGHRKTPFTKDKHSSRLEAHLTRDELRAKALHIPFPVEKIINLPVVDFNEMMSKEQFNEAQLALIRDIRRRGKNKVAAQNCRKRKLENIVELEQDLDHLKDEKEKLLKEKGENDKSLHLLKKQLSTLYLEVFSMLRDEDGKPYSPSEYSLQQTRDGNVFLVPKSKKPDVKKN
Sequence of Signal transducer and activator of transcription 3 (Homo sapiens) (P40763 whole entry, looked up): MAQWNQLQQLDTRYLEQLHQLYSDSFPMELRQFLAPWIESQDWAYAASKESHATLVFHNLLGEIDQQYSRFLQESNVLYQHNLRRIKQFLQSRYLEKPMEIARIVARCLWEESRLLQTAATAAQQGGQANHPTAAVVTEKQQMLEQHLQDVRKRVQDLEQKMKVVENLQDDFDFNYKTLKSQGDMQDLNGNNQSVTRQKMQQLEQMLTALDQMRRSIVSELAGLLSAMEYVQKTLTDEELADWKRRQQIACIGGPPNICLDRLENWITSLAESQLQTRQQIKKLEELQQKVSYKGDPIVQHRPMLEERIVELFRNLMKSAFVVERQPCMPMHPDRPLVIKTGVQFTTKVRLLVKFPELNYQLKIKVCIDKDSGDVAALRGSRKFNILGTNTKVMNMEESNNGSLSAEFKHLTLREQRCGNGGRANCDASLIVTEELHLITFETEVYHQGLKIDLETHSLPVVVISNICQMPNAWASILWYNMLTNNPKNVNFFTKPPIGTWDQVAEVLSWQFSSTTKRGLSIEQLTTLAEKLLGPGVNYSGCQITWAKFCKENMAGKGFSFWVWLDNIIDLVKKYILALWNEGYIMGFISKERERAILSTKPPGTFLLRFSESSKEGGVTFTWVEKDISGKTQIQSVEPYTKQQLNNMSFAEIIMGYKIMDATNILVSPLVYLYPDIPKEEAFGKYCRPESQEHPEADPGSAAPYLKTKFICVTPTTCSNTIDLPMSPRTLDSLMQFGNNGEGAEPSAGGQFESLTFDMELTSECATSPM

For `Cc1cccc([N+](=O)[O-])c1C`, the outcome in assay [1] is “inactive”; in the assay with MYC, MYC (gene 4609), “inactive”; in [2], “inactive”; in assay [3] it was “inactive”; in assay [4], “inactive”; in assay [5] it was “inactive”. Moreover, the outcome in assay [6], in assay [7], in assay [8], in assay [9], in assay [10] and in assay [11] was inactive. In addition, the outcome in assay [12] is “inactive”; in [13], “inactive”; in [14], “inactive”; in [15], “inactive”; in assay [16] it was “inactive”; with TIMP1, TIMP1 (gene 7076) it was “inactive”. Moreover, the result in assay [17] and in assay [18] was inactive.

On to `CCCCCCOCCO`, for which the outcome in assay [1] was “inactive”; with MYC, MYC (gene 4609), “inactive”; in assay [2], “inactive”; in [3] it was “inactive”; in [4] it was “inactive”; in assay [5], “inactive”. Besides, the outcome in [6], in assay [7], in [8], in assay [9], in assay [10] and in assay [11] was inactive. In addition, the outcome in assay [13] is “inactive”; in [14] it was “inactive”; in [15], “inactive”; in [16], “inactive”; in the assay with TIMP1, TIMP1 (gene 7076), “inactive”; in assay [17] it was “inactive”. In addition, the result in assay [18] was inactive. Further, the AC50 in [12] was 9.92 µM (active).

Regarding `COC(=O)c1ccc(O)cc1`, the outcome in assay [1] is “inactive”; with MYC, MYC (gene 4609), “inactive”; in [2], “inactive”; in assay [3], “inactive”; in assay [4] it was “inactive”; in [5] it was “inactive”. The result in assay [6], in assay [7], in [8], in [9], in [10] and in [11] was inactive. In addition, the outcome in assay [12] was “inactive”; in [13], “inactive”; in [14], “inactive”; in assay [15], “inactive”; in assay [16], “inactive”; with TIMP1, TIMP1 (gene 7076), “inactive”. Besides, the compound was called inactive in [17] and in assay [18].

The term AC50 denotes the concentration at which the activity in the assay is half-maximal.
